The structures appear in SMILES notation. Among all 69,000 compounds or so, about 8,600 (12%) showed an effect of 50% or more. Only a selection was taken, and strong results are over-represented in it overall.

We go through 28 molecules from ChEMBL document CHEMBL4513216, “Probing the Open Global Health Chemical Diversity Library for Multistage-Active Starting Points for Next-Generation Antimalarials” (ACS Infect Dis, 2020).

The assay concerns Plasmodium berghei. The assay is described as follows: Screen against P. berghei liver stage (PbLuc), transformed with Luciferase, at 10uM. The assay is classed as functional, HepG2. The note with it: tested at 10 uM.
For `CS(=O)(=O)N1CCC(Oc2ccc(C(=O)NC3CCCC3)cc2Cl)CC1`, the INHIBITION stood at -14.5%.
Regarding `CCn1nc2c(cc1=O)CN(Cc1nc(-c3cccs3)no1)CC2`, the INHIBITION is given as 60.5%.
On to `Cc1noc(C)c1-c1cccc(C2CCNCC2)n1`, for which the INHIBITION stood at 5.11%.
For the molecule `Cc1cc(NC(=O)Cc2ccc3c(c2)OCO3)n(C)n1`, the INHIBITION is 13.2%.
Next, `Cc1noc(C)c1-c1ccnc(C2CCN(C3CCOCC3)CC2)c1`: 24.4%; `CN1C[C@H](O)[C@]2(CCN(C(=O)COc3ccccc3)C2)S1(=O)=O`: 9.36%; `COc1ccccc1NC(=O)c1[nH]nc(C(C)C)c1Br`: -101%.
Next, `CC(CNC(=O)CCCn1cncn1)N1CCc2ccccc2C1` (stereo not drawn): 69.7%; `O=C(NCc1ccccc1Cn1cncn1)C1CC1`: 49.8%.
Next, `CCOCc1cccc(NCc2c[nH]nc2-c2cccnc2)c1`: 49.1%; `CCOCC1CN(Cc2ccc(OC)cc2)Cc2nn(CC3CC3)cc21` (stereo not drawn): 33%; `C=C(C)Cn1nc(C)c(CN2CCN(C3CCCCC3)C(=O)C2)c1C`: 13.85%.
Turning to `CN(C)c1cc(N2CCN(c3ccccn3)CC2)ncn1`, the INHIBITION turned out to be 41.1%.
For the molecule `Cc1ccc(C(=O)Nc2ccc(N(C)C)nc2)n1C`, the INHIBITION came out at -130%.
Turning to `Cc1nc(O)cc(C2CCCN2CCO)n1` (stereo not drawn), the INHIBITION is recorded as 13.5%.
Take `CC(C)N1[C@@H](C(=O)NCCN(C)C)C[C@H]2CN(c3ncccn3)C[C@H]21`: the INHIBITION came to 37.8%.
As for `c1ccc(CN2CCCC(Cn3cncn3)C2)nc1` (stereo not drawn), the INHIBITION amounted to 24%.
Take `CN(C)C(=O)N1C[C@@H](C(=O)NCc2ccco2)C[C@H]2OCC[C@H]21`: the INHIBITION was -28%.
Turning to `CCOCc1nc(N2CCOCC2)sc1C(=O)NCCCc1ccco1`, the INHIBITION is given as 24.5%.
Then `CCc1nnc(CN(C)Cc2cccc(C(=O)Nc3cnn(C)c3)c2)o1`, with 28.7%; and `COc1ccc(OC)c(-c2nc(CN(C)Cc3nncn3C)c(C)o2)c1`, with 57.8%; and `c1coc(CN2CC[C@H]3O[C@@H](COCC4CC4)CC[C@H]32)c1`, with 53.9%.
As for `Fc1cnc(N2CC[C@@H](N3CCOCC3)[C@@H]2Cc2cccnc2)nc1`, the INHIBITION was 43.8%.
As to `O=C(c1ccco1)N1C[C@H]2CCCN(Cc3nccs3)[C@H]2C1`, the INHIBITION stood at 1.71%.
As for `CC(C)CCN1CCNC(=O)C1CC(=O)NCCc1cc(O)ncn1` (stereo not drawn), the INHIBITION is on record as 12.8%.
Next, `CCOc1no[n+]([O-])c1-c1ccccc1`: 36.9%; `CCOCCCC(=O)Nc1cccnc1-n1ccnc1C`: 7.92%.
Next, `COc1ccc(C(=O)N(CCC#N)Cc2ccccn2)cc1`: -1.37%.
